ChEMBL document CHEMBL4513146, “CO-ADD screening of Karazin Kharkiv National University (Ukraine) compounds”
Measured potencies and affinities stand elsewhere.

What follows are compounds tested on Staphylococcus aureus. Conditions: Concentration 32 ug.mL-1;; ASSAY_TEST Inhibition of Bacterial Growth; detection method Absorption (OD600); MEDIA CAMHB; plate type 384well; NBS; CORNING #3640; time 18 hr.

SMILES | Inhibition [%]
Cc1ccc(CN(c2cc(C)cc(C)c2)S(=O)(=O)c2cccn3c(C)nnc23)cc1 | 31.07
CC(C)Sc1ccc2nn(CC(=O)Nc3ccc(Br)cc3F)c(=O)n2n1 | -2.61
CCCCN(C)c1ccc2nnc(CCc3nc(-c4ccc(OCc5ccccc5)cc4)no3)n2n1 | -12.25
CC(C)Cn1c(=O)c2ccc(C(=O)NC3CCCCC3)cc2n2c(=O)n(CC#N)nc12 | 8.84
O=C(CSc1nnc2c(=O)n(-c3cccc(F)c3)ccn12)c1ccc(F)cc1 | 5.39
COc1ccc(-c2cc3c4nn(CC(=O)N5CCCc6ccccc65)c(=O)n4ccn3n2)cc1 | 6.07
Cc1cccc(NC(=O)CSc2nnc3ccc(C(=O)Nc4cccc(F)c4)cn23)c1 | 8.5
COc1ccc(-c2cc3c4nn(CC(=O)NCc5ccccc5Cl)c(=O)n4ccn3n2)cc1 | 8.73
CCOC(=O)c1ccccc1NC(=O)Cn1nc2c(Oc3ccccc3)nccn2c1=O | 12.16
CCc1nnc2c(SCC(=O)Nc3ccc(OC)c(Cl)c3)nc3ccccc3n12 | 9.23
CC1CC(C)CN(c2nccn3c(=O)n(CC(=O)Nc4cccc(C(F)(F)F)c4)nc23)C1 (stereo not drawn) | 16.31
CC(C)NC(=O)Cn1nc2nc(Nc3ccc(F)cc3)ccn2c1=O | 8.74
O=S(=O)(c1cccn2cnnc12)N(Cc1ccc(F)cc1)c1ccc(F)cc1 | 8.29
O=C(Cn1nc2c(Oc3ccccc3)nccn2c1=O)Nc1cc(F)ccc1F | -5.96
O=C(CCc1nnc2c(N3CCCCC3)nc3ccccc3n12)NCCc1ccc(Cl)cc1 | 11.18
CCCN(C)c1nccn2c(=O)n(CC(=O)Nc3ccc(OC)c(Cl)c3)nc12 | 16.13
O=c1c2nnc(SCc3ccc(F)cc3)n2ccn1-c1ccc(Br)cc1 | 3.87
O=C(CSc1nnc2c(=O)n(-c3ccc(F)cc3)ccn12)NCC1CCCO1 (stereo not drawn) | 0
CCCN(C)c1nccn2c(=O)n(CC(=O)Nc3cccc(Br)c3)nc12 | 10.78
Cc1cc(NC(=O)Cn2c(=O)c3nnc(C(C)C)n3c3ccccc32)ccc1Br | 13.77
O=c1n(Cc2ccc3c(c2)OCO3)nc2c(S(=O)(=O)N3CCCC3)cccn12 | 0.67
CCOc1cccc(CNC(=O)CCc2nnc3ccc(-c4ccc(C)cc4)nn23)c1 | -1.51
Cc1ccc(-c2cc3c4nn(CC(=O)Nc5cc(F)ccc5C)c(=O)n4ccn3n2)cc1C | 8.9
CCc1nnc2c(=O)n(CC(=O)Nc3cc(Cl)ccc3Cl)c3ccccc3n12 | 1.29

Each compound was assayed on Escherichia coli. Conditions: Concentration 32 ug.mL-1;; ASSAY_TEST Inhibition of Bacterial Growth; detection method Absorption (OD600); MEDIA CAMHB; plate type 384well; NBS; CORNING #3640; time 18 hr.

SMILES | Inhibition [%]
CSc1ccc(CNC(=O)Cn2nc3c(N4CCOCC4)nccn3c2=O)cc1 | -0.45
Cc1cccc(C)c1NC(=O)CSc1nc2ccccc2n2c(C)nnc12 | -4.17
COc1cccc(CN(c2ccc(F)c(F)c2)S(=O)(=O)c2ccc3nnc(C)n3c2)c1 | -2.88
COc1cc(NC(=O)Cn2nc3ccc(SC(C)(C)C)nn3c2=O)cc(OC)c1OC | 1.07
COc1ccc(-c2cc3c4nn(CC(=O)Nc5ccc(C)cc5)c(=O)n4ccn3n2)cc1 | 1.25
COc1ccc(NC(=O)Cn2nc3c4cc(-c5ccc(C)cc5)nn4ccn3c2=O)cc1Cl | -3.03
O=C(Cn1nc2c(SC3CCCCC3)nccn2c1=O)Nc1ccc(F)cc1 | -5.61
Cc1ccc(S(=O)(=O)Nc2ccc3nnc(-c4ccccc4)n3n2)cc1C | -2.69
Cc1nnc2c(=O)n(CC(=O)Nc3ccc(F)cc3F)c3ccccc3n12 | -0.32
COC(=O)c1cccc(NC(=O)Cn2nc3ccc(-c4ccccc4)nn3c2=O)c1 | -13.96
Cc1ccc(-c2cc3c4nnc(CCC(=O)NCc5ccc(F)c(Cl)c5)n4ccn3n2)cc1C | -0.93
COCCCNC(=O)CSc1nnc2c(=O)n(Cc3ccccc3F)ccn12 | 0.71
O=c1n(Cc2cccc(C(F)(F)F)c2)nc2c(S(=O)(=O)N3CCCCC3)cccn12 | -3.78
CC(C)c1ccc(CNC(=O)CCc2nnc3c(N4CCCCC4)nc4ccccc4n23)cc1 | -5.19
NC(=O)C1CCN(C(=O)CCc2nnc3c(N4CCCCC4)nc4ccccc4n23)CC1 | 0.84
Cc1ccc(CN(c2cc(C)cc(C)c2)S(=O)(=O)c2cccn3c(C)nnc23)cc1 | -7.16
CC(C)Sc1ccc2nn(CC(=O)Nc3ccc(Br)cc3F)c(=O)n2n1 | 3.45
CCCCN(C)c1ccc2nnc(CCc3nc(-c4ccc(OCc5ccccc5)cc4)no3)n2n1 | -8.06
CC(C)Cn1c(=O)c2ccc(C(=O)NC3CCCCC3)cc2n2c(=O)n(CC#N)nc12 | -0.16
O=C(CSc1nnc2c(=O)n(-c3cccc(F)c3)ccn12)c1ccc(F)cc1 | 1.51

SMILES | Inhibition [%]
COc1ccc(-c2cc3c4nn(CC(=O)N5CCCc6ccccc65)c(=O)n4ccn3n2)cc1 | 1.46
Cc1cccc(NC(=O)CSc2nnc3ccc(C(=O)Nc4cccc(F)c4)cn23)c1 | -1.74
COc1ccc(-c2cc3c4nn(CC(=O)NCc5ccccc5Cl)c(=O)n4ccn3n2)cc1 | 0.93
CCOC(=O)c1ccccc1NC(=O)Cn1nc2c(Oc3ccccc3)nccn2c1=O | 1.14
CCc1nnc2c(SCC(=O)Nc3ccc(OC)c(Cl)c3)nc3ccccc3n12 | 5.47
CC1CC(C)CN(c2nccn3c(=O)n(CC(=O)Nc4cccc(C(F)(F)F)c4)nc23)C1 (stereo not drawn) | 0.9
CC(C)NC(=O)Cn1nc2nc(Nc3ccc(F)cc3)ccn2c1=O | -2.64
O=S(=O)(c1cccn2cnnc12)N(Cc1ccc(F)cc1)c1ccc(F)cc1 | -3.31
O=C(Cn1nc2c(Oc3ccccc3)nccn2c1=O)Nc1cc(F)ccc1F | -11.57
O=C(CCc1nnc2c(N3CCCCC3)nc3ccccc3n12)NCCc1ccc(Cl)cc1 | 0.17
CCCN(C)c1nccn2c(=O)n(CC(=O)Nc3ccc(OC)c(Cl)c3)nc12 | -1.22
O=c1c2nnc(SCc3ccc(F)cc3)n2ccn1-c1ccc(Br)cc1 | -5.68
O=C(CSc1nnc2c(=O)n(-c3ccc(F)cc3)ccn12)NCC1CCCO1 (stereo not drawn) | -8.97
CCCN(C)c1nccn2c(=O)n(CC(=O)Nc3cccc(Br)c3)nc12 | -4.19
Cc1cc(NC(=O)Cn2c(=O)c3nnc(C(C)C)n3c3ccccc32)ccc1Br | 0
O=c1n(Cc2ccc3c(c2)OCO3)nc2c(S(=O)(=O)N3CCCC3)cccn12 | -7.1
CCOc1cccc(CNC(=O)CCc2nnc3ccc(-c4ccc(C)cc4)nn23)c1 | -5.83
Cc1ccc(-c2cc3c4nn(CC(=O)Nc5cc(F)ccc5C)c(=O)n4ccn3n2)cc1C | -4.51
CCc1nnc2c(=O)n(CC(=O)Nc3cc(Cl)ccc3Cl)c3ccccc3n12 | -5.86
